Compound activity as filed in PubChem BioAssay.
Hits are enriched below; roughly 1.2% of the tested compounds scored in any of these assays.
E coli Lon inh: inhibits E. coli Lon protease; purified E. coli Lon protease, fluorescence polarization; inhibition, % at 7.94 µM; 0.42% of 360,000 active; AID 602123; in the data active = inhibition above about 13%, passing the limit was not always enough
GLD-1 TGE inh: GLD-1-TGE RNA interaction inhibition (C. elegans) | purified GLD-1 + fluorescein TGE RNA, fluorescence polarization | inhibition, % at 5.96 µM | 0.44% of 320,000 active;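 active = percent inhibition above a per-plate cutoff, the plate mean of test compounds plus 3 SD, cut at about 30% in these data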
Keap1 Nrf2 FP: inhibitors of human Keap1-Nrf2 protein-protein interaction | Q14145 | Keap1 Kelch-Nrf2 peptide fluorescence polarization, 1536-well | inhibition, % at 9.4 µM | 0.15% of 340,000 active | AID 504523; in the data active = inhibition above about 12%; inconclusive = no clear call, values can overlap the other calls; inactive = below about 7.3%;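 note: human Keap1 Kelch domain with fluorescein labeled Nrf2 9mer peptide probe; higher means more block of Keap1 binding to Nrf2 peptide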
Bcl-xL primary: blocks human Bcl-xL binding to Bim BH3 peptide; Q07817; inhibition, % at 10.9 µM; GST-Bcl-xL / FITC-Bim BH3 peptide fluorescence polarization; 0.7% of 320,000 active; AID 2129;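 active = inhibition above the mean of all tested compounds plus 3 SD, cutoff set per campaign, cut at about 30% in these data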;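 note: inhibitors lower millipolarization by displacing the labeled peptide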
MEX-5 binding: C. elegans MEX-5 TCR-2 RNA binding activity | MEX-5/FITC-TCR2 RNA binding, fluorescence polarization; active compounds read low | AID 1832 | Q9XUB2 | 0.38% of 300,000 active | activity score (negative = inhibition of binding), % at 10 µM;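 active = inhibition past about -25% in most replicates, and total fluorescence under double the plate's negative control median, limit read from the data; inconclusive = replicates evenly split on the limit, or fluorescence at least double controls; inactive = too little inhibition in most replicates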
Target sequence (Q9XUB2 whole entry, looked up): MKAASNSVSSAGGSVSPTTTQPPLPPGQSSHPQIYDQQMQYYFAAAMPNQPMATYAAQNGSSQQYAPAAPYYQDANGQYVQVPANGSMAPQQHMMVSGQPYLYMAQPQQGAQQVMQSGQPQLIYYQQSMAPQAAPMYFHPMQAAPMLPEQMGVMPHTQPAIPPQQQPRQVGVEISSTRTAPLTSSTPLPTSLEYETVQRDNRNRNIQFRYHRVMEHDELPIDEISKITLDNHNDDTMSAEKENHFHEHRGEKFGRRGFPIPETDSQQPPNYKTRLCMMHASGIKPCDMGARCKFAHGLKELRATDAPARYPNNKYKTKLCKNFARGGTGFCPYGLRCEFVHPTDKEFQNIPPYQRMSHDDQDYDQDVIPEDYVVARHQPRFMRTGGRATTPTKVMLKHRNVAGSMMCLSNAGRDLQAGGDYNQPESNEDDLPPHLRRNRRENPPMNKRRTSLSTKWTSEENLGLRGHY
C-LANA FP: blocks KSHV LANA C-terminal domain binding to DNA. MBP-C-LANA/FAM-LBS DNA binding, fluorescence polarization. inhibition, % at 9 µM. 0.078% of 340,000 active. AID 504423;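 active = highest replicate inhibition at or above 60% at 9 µM, even if other replicates fall short; inactive = all replicates below 60% inhibition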
Numbers stand for hits; - = inactive; ? = inconclusive; . = not tested or not shown; + = active, no number.

SMILES	E coli Lon inh	GLD-1 TGE inh	Keap1 Nrf2 FP	Bcl-xL primary	MEX-5 binding	C-LANA FP
COc1ccc(S(=O)(=O)N2CCN(C(=O)Cc3ccsc3)CC2)cc1	-	.	-	.	.	-
CC[C@H](C)/C=C(C)/C=C/C1=CC2=CC(=O)[C@]3(C)OC(=O)[C@@H](C(C)=O)[C@@H]3C2=CO1	-	34	-	38	-	-
O=C(NC1CCCc2c1cnn2-c1ccc(F)cc1F)c1ccccn1 (stereo not given)	-	-	-	31	-	-
CN(Cc1ccccc1)C(=O)c1[nH]cnc1C(=O)Nc1cccc(Cl)c1	-	-	-	-	.	-
CC1CCCN(Cc2c(O)ccc3c2O/C(=C\c2ccco2)C3=O)C1 (stereo not given)	-	95	-	123	?	-
CCC(=O)N(C)C[C@@H]1Oc2ncc(Br)cc2C(=O)N([C@@H](C)CO)C[C@H]1C	-	.	.	.	.	.
O=C(O)c1ccc(NS(=O)(=O)c2ccc3c(c2)C2C=CCC2C(c2ccccc2F)N3)cc1 (stereo not given)	-	.	-	.	.	108
O=C(CC1SC2=NCCN2C1=O)Nc1ccc(Cl)cc1 (stereo not given)	-	-	-	-	-	-
Cc1cc(C(=O)CCC(=O)N(C)CC2COc3ccccc3O2)c(C)s1 (stereo not given)	-	.	.	.	.	.
O=C(COC(=O)/C=C/c1cccc(Br)c1)Nc1ccc(Cl)cn1	-	.	.	.	.	.
CC(NC(=O)c1ccccc1)C(=O)OCC(=O)c1ccc(Br)cc1 (stereo not given)	-	-	-	169.1	-	-
CC(C)(C)c1nn(-c2ccccc2)c2[nH]c(=O)c(CNCc3ccco3)cc12	-	-	-	-	-27	-
Cn1nc(C(=O)NCC2COc3ccccc3O2)c2ccccc2c1=O (stereo not given)	-	-	-	-	.	-
O=C(O)CSc1nc2ccc(C(=O)c3ccccc3)cc2[nH]1	-	.	-	.	-	-
CCOC(=O)Cc1nc2ccccc2n(CC#N)c1=O	-	-	-	-	-33.4	-
N=C1/C(=C\c2ccc(SCc3ccccc3)o2)C(=O)N=C2SC(CC(=O)N3CCOCC3)=NN12	-	-	-	-	-30	-
CC(=O)OC[C@]12CC[C@H]3[C@@](C)(CC[C@H]4C(C)(C)CCC[C@]34C)[C@@H]1CC(C1=CC(=O)OC1O)O2 (stereo not given in full)	-	.	.	.	.	.
CC(C)(C)OC(=O)NCCCCC1=CC2=CC(=O)C(C)(OC(=O)c3ccco3)C(=O)C2=CO1 (stereo not given)	.	49	.	-	-	.
COC(=O)C1(Cc2cc(-c3ccc([N+](=O)[O-])cc3)no2)CCN(C(=O)OC(C)(C)C)CC1	-	-	-	-	-	-
CC1(C)Cc2c(C#N)c(N3CCN(C(=O)c4ccco4)CC3)nc(-c3ccco3)c2CS1	-	-	-	35	-	-
CCOC(=O)Cn1c(C)nc2ccccc21	-	-	-	-	-	-
O=C(C[n+]1cccc2ccccc21)c1ccc(Br)cc1	-	-	-	-	-	-
c1ccc2c(c1)Nc1cc3ccccc3cc1S2	-	-	-	-	-	-
Nc1ccc2nc(Cc3ccccc3)[nH]c2c1	-	76	-	-	-	-
O=C(NCc1cccc(Cl)c1)c1ccc(-n2cncn2)c2ccoc12	-	.	.	.	.	.
SMILES	E coli Lon inh	GLD-1 TGE inh	Keap1 Nrf2 FP	Bcl-xL primary	MEX-5 binding	C-LANA FP
CCCNS(=O)(=O)c1ccc(CCC(=O)NCc2ccc3c(c2)OCO3)cc1	-	-	-	-	-36	-
COc1cc(OC)c(/C=N/NC(=O)c2ccc(Cn3nc([N+](=O)[O-])cc3C)cc2)c(OC)c1	.	-	.	-	-	.
CCCn1c(SCC(=O)Nc2ccc(S(=O)(=O)N3CCOCC3)cc2)n[nH]c1=O	-	.	.	.	.	.
COc1cc(/C=C2/C(=O)NN(c3ccc(C)c(Cl)c3)C2=O)cc([N+](=O)[O-])c1O	-	.	-	.	-	-
CC1CCCCN1CC(=O)Nc1ccc2c(c1)OCO2 (stereo not given)	-	-	-	-	.	-
CCC(OC(=O)CNS(=O)(=O)c1ccccc1)C(=O)c1ccccc1 (stereo not given)	-	-	-	-	-	-
Brc1ccc(-c2cn3nc4c(nc3n2)CCCC4)cc1	-	42.1	-	74.8	-	-
O=C1/C(=C/c2ccccc2)Nc2ccccc21	-	-	-	64	-	-
COC(=O)c1ccc(CNC(=O)Cn2cnc3c(SC)nc(N)nc32)cc1	-	-	-	.	.	-
COc1ccc(C2=CC(c3ccc(Cl)cc3)n3cnnc3N2)cc1OC (stereo not given)	-	44.0	-	58.7	-	-
O=S(=O)(c1ccc2c(c1)CCN2)N1CCCC1	-	-	-	-	.	-
Cc1ccc2c(c1)Sc1c(ccc3ccccc13)N2	-	-	-	67	-	-
CCOC1(OCC)N=C(N)C2(C#N)C(c3ccc(NC(C)=O)cc3)C12C#N (stereo not given)	-	-	-	-	-27	-
Cc1ccccc1C(=O)Nc1ccc2c(C#N)c3nc4ccccc4nc3n2c1	-	-	-	42	-	-
COc1ccc(NC(=O)c2sc3nc(-c4cccnc4)ccc3c2N)cc1	-	69	-	108	-55	-
O=C(Nc1ccccc1)c1ccc2nc(-c3ccco3)c(-c3ccco3)nc2c1	-	-	-	-	-	-
CCN(CC)c1ccc(/C=C/c2nc3ccccc3s2)cc1	.	-	.	-	-32	.
COc1ccc(C(=O)N2C(=S)NC(=O)/C2=C\c2ccc(C)cc2)cc1	-	-	-	-	-28	-
CCN(CC)C(=O)C1=C(C)N(CCCOC)C(=O)C(CC(=O)NCc2ccco2)C1 (stereo not given)	-	.	.	.	.	.
CCOC(=O)/C(C#N)=N/Nc1ccccc1C#N	-	-	-	-	-	-
C=C(C)C(=O)Nc1cccc(C2=NOC3(C2)C[C@@H](C(N)=O)N(C(=O)C2(C)CC2)C3)c1 (stereo not given in full)	-	-	-	-	-	105
C=CCOc1ccc(C2C(C#N)=C(N)N(N(C)C)C3=C2C(=O)CCC3)cc1 (stereo not given)	-	-	-	-	-	-
CCCCNC(=O)C1(N2C(=O)c3ccccc3C2=O)CCCC1	-	.	.	.	.	.
Cn1c(CC(=O)Nc2ccccc2)cc2ccccc21	-	-	-	-	-	-
C=CCNc1ncnc2c1ncn2[C@H]1CN(CCc2ccccc2)C[C@@H](CO)O1	-	.	.	.	.	.
Cc1sc(/C=C2\C(=O)ON=C2c2ccccc2)cc1Br	.	-	.	-	-31	.
OC[C@H]1O[C@H](c2nc(-c3nc(-c4cccs4)no3)cs2)C[C@@H]1O	-	.	.	.	.	.
O=C(CC1CC2CCC1C2)N1CCN(S(=O)(=O)c2ccc(F)cc2)CC1 (stereo not given)	-	.	.	.	.	.
O=C1NC(=O)/C(=C/c2cccc3ccccc23)S1	-	-	?	-	-	-
